In the library only some 8% were active in any assay of this set; here they are far more common.
ELG1 DNA repair – ELG1-dependent DNA repair inhibition; HEK293T ELG1-luciferase reporter, luminescence, 16 h; DNA damage induced by 5-fluorouridine; Potency, µM (highest dose often 46.1 µM), for the others: top-dose activity change, negative = inhibition, hits mostly inhibitors; 330,000 tested, 2.3% active; also: potency is read from the fitted curve at half-maximal effect; nearly all actives have a fitted effect of over 55% in size
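Luminescence from the luciferase reporter, measured 30 min after ONE-Glo reagent at room temperature, was the read-out. Beforehand, 2,000 cells per well were exposed for 16 hr at 37 °C to 5-fluorouridine together with compound or vehicle.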
FBPA coupling cs – inhibits coupling enzyme system, counter-screen for aldolase hits; 290,000 tested, 0.67% active; coupling enzyme system counterscreen, AmpLite Red fluorescence; activity change, negative = inhibition, % at 58.2 µM, hits read low; in the data active = activity change below about -30%
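Counterscreen lacking aldolase: glyceraldehyde-3-phosphate coupling-enzyme reagent preincubated 10 min at RT with compound (at 57.5 uM final), then substrate/coupling system with AmpLite Red added; fluorescence read at 525/598 nm after 20 min RT.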
VP16 counter – counter-screen for ROR gamma inhibitors: Gal4-VP16 reporter; Drosophila S2 Gal4-VP16 UAS-luciferase, luminescence, 20 h; Potency, µM (titrated, usually from 53.6 µM), without a hit: at the highest dose activity, negative = inhibition, actives largely listed as inhibitors; 310,000 tested, 3.5% active;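 also: Gal4-VP16 expression switched on by copper sulfate through the metallothionein promoter; potency is read from the fitted curve at half-maximal effect; nearly all actives have a fitted effect of over 50% in size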
RORgamma inh – blocks mouse ROR gamma transcriptional activity. P51450. Drosophila S2 Gal4-RORgamma UAS-luciferase reporter, 20 h. Potency, µM (titrated, usually from 53.6 µM), without a hit: at the top dose activity change, negative = inhibition, most hits filed as inhibitors. 310,000 tested, 5.4% active; also: potency is read from the fitted curve at half-maximal effect; nearly all actives have a fitted effect of over 60% in size
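Read-out: Photinus luciferase luminescence; inhibitors lower reporter signal. Insect Schneider cells with Gal4-ROR gamma fusion under metallothionein promoter, UAS reporter; 700 uM final copper sulfate induction, 20 hr, ambient temperature.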
TSHR antagonist – blocks TSH signaling through the human TSH receptor; P16473; TSHR-expressing cells, TSH-stimulated cAMP HTRF, 2 h; hits give low values; activity change, negative = inhibition, % at 11.5 µM; 330,000 tested, 0.2% active; AID 504810;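 active = activity change below a set negative limit, meaning inhibition stronger than a set level, cut at about -70% in these data; inconclusive = activity change between two set negative limits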
Target sequence (P16473 whole entry, looked up): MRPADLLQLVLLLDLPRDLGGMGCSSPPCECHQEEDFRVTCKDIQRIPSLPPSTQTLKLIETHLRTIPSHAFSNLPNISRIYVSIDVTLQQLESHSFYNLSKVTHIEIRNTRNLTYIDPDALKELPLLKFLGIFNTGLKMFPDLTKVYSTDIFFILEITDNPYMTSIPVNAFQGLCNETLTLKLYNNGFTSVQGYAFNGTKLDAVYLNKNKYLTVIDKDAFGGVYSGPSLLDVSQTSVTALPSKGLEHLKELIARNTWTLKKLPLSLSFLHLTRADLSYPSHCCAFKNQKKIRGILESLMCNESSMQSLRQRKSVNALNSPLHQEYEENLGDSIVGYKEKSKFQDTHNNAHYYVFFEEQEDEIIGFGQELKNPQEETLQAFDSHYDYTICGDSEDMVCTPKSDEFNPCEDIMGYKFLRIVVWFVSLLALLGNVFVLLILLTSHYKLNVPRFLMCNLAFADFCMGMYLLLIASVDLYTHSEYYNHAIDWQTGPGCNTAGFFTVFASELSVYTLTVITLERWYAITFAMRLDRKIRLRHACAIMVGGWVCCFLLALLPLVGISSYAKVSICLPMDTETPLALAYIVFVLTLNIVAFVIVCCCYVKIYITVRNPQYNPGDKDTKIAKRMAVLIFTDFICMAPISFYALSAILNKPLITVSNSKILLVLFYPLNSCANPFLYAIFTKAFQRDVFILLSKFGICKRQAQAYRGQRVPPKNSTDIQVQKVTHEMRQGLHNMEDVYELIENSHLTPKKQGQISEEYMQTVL
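Antagonism was scored as loss of TSH-driven cAMP in TSHR cells, stimulated with 4nM TSH (EC80) for 2 hours at 37 deg C and detected by homogeneous HTRF competition immunoassay.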
Starred values were filed as active, the others as inactive; ? = inconclusive; / = no result given; [ ] = another dose, or the depositor's remark. Unless noted, calls follow the shape of the dose curve; as a rule, active = well fitted curve in the direction sought with a large enough effect; inconclusive = small, poorly fitted or top-dose-only effect, or another doubt; inactive = no such curve, though single readings can be large; an effect the other way counts as inactive or inconclusive. % is scaled to controls: 0 for no effect and ±100 for the full control effect.

SMILES | ELG1 DNA repair | FBPA coupling cs | VP16 counter | RORgamma inh | TSHR antagonist
COc1ccc2oc3cc(C)[n+]([O-])c(-c4ccc(Br)cc4)c3c2c1 | 21µM* | 6 | -23% | 21% | 3
CCOc1ccccc1CNC(=O)CCNS(=O)(=O)c1ccc2[nH]c(=O)oc2c1 | 11% | -1 | 4% | -4% | -2
Cc1nn(CC(=O)NNC(=S)NCC2CCCO2)c(C)c1Br (stereo unspecified) | 4% | / | 5% | 9% | -10
CCCC(c1nnnn1Cc1ccc(OC)cc1)N1CCN(c2ccccc2)CC1 (stereo unspecified) | -8% | -4 | 8% | 19% | -48
COc1ccc(Nc2ncnc3sccc23)cc1OC | 12% | -1 | -22% | -6% | -3
CCCCOc1ccc(-c2cc(C(=O)NNC(=S)NCC)c3ccccc3n2)cc1 | ? | 0 | 2.5µM* | 5µM* | -9
Cn1nccc1C(=O)NC(=S)Nc1cc(Cl)cc(Cl)c1 | -16% | -1 | 13µM* | 2.5µM* | -3
CCOc1ccccc1/C=C/c1onc(C)c1S(=O)(=O)N1CCC(C(=O)N(CC)CC)CC1 | 5.8µM* | / | -6% | -43% | 0
CCOc1cc2[nH]c(=S)n(CCCN(CC)CC)c(=O)c2cc1OCC | 1% | -2 | -13% | -40% | 2
CC(=O)N/N=C/c1cc(C(C)(C)C)cc(/C=N/NC(C)=O)c1O | 15µM* | -2 | 14µM* | 2.8µM* | 6
COC(=O)C1CCN(C(=O)COC(=O)c2cc(-c3ccccc3)nc3ccc(OC)cc23)CC1 | 18µM* | / | / | / | 8
CN(C)S(=O)(=O)c1cccc(C(=O)NCCOC(=O)c2cc(F)c(F)cc2Cl)c1 | -6% | -1 | 4% | 15% | -15
COC(=O)c1ccc(C(NC(=O)OCc2ccccc2)/C(F)=C/[C@@H](C)C(=O)NCc2ccc(OC)c(OC)c2)cc1 (stereo partly specified) | 18µM* | -1 | ? | -3% | -4
COc1ccc(/C=N\NS(=O)(=O)c2ccc(C)cc2)cc1COc1ccccc1[N+](=O)[O-] | 16µM* | -4 | -3% | 37% | -21
COc1cccc(-c2cncnc2NCc2cccc(C)c2)c1 | / | -3 | -2% | -27% | /
CC(=O)Nc1cccc(NC(=O)c2ccco2)c1 | 1% | 0 | 3% | 5% | 9
NC(=O)C1CCN(C2=C(NS(=O)(=O)c3ccccc3)C(=O)c3ccccc3C2=O)CC1 | ? | -31* | -7% | ? | 4
CCNc1ncc2nc(-c3cc(F)cc(F)c3)c(=O)n(C[C@H]3CCCO3)c2n1 | / | 2 | -3% | -7% | /
CCN(c1ccccc1)S(=O)(=O)c1ccc(C(=O)N(CCN(C)C)c2nc3c(F)cc(F)cc3s2)cc1 | -1% | -4 | -4% | -41% | -5
CCOc1ccccc1/C=N/NC(=O)c1cccc(Cl)c1 | -3% | 2 | 2% | ? | 4
CCn1cc(C(=O)NC2CCCCCC2)c2cc(OC)c(OC)cc2c1=O | 13µM* | 4 | / | 27%[0.365 µM] | -3
CCOC(=O)N1CCC(n2c(=S)[nH]c3cc(OC)c(OC)cc3c2=O)CC1 | -14% | 9 | 11µM* | ? | -8
O=C(CCC1CCCCC1)Nc1nccs1 | 16% | 1 | -2% | 18µM* | -16
CCOC(=O)N1CCC(N(CCN(C)C)C(=S)Nc2cccc(Cl)c2)CC1 | -11% | -3 | -17%[10 µM] | -39% | -6
Cc1ccccc1NC(=S)NNc1ncc(C(F)(F)F)cc1Cl | ? | 3 | 3% | 3% | 9
